“And” between values parts separate entries of the source, which are not always exact repeats. Equal entries are not always repeated. Records with an inconclusive call do not appear. Where a structure was tested more than once in an assay, its records may differ in their call. The source made the active and inactive calls. Calls follow the shape of the dose curve; as a rule, active = well fitted curve in the direction sought with a large enough effect; inconclusive = small, poorly fitted or top-dose-only effect, or another doubt; inactive = no such curve, though single readings can be large; an effect the other way counts as inactive or inconclusive.

Assay [1] concerns the target Glutathione peroxidase 1 (Homo sapiens) (UniProt P07203). The assay is described as follows: Primary qHTS Assay for Inhibitors of Recombinant Selenoprotein Glutathione Peroxidase 1 (GPX1) (AID 1845191). Also: nearly all actives have a fitted effect of over 65% in size. Also: potency is read from the fitted curve at half-maximal effect. A digest of the protocol: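 GR-coupled readout: NADPH consumption tracked by fluorescence, ex 340/em 450 nm, at t=0 and after 15 min at RT. Final mix 10 nM GPX1, 1 mM GSH, 0.5 mM CHP, 0.5 mM NADPH, 100 nM GR, 0.01% BSA, following 30 min enzyme–compound preincubation.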
For orientation: Quantitative high-throughput screening tests each substance at several concentrations.

For assay [2], the target named is Phospholipid hydroperoxide glutathione peroxidase GPX4 (Homo sapiens) (UniProt P36969). The assay is described as follows: Primary qHTS Assay for Inhibitors of Recombinant Selenoprotein Glutathione Peroxidase 4 (GPX4) (AID 1845192). Also: nearly all actives have a fitted effect of over 65% in size. In short, it runs like this:
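Steps: GPX4 plus compound, 30 min RT; add GR/GSH/NADPH master mix; start with cumene hydroperoxide; read 340/450 nm fluorescence at 0 and 15 min. Finals were 200 nM GPX4, 1 mM GSH, 0.5 mM CHP, 0.5 mM NADPH, 100 nM GR.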

Assay [3] is described as follows: Quantitative High-Throughput drug screen in 47 multiple myeloma cell lines against the NCATS MIPE library collection: Delta47_JCRB cell viability assay (AID 1918925; also: nearly all actives have a fitted effect of over 45% in size; also: potency is read from the fitted curve at half-maximal effect). In short, it runs like this:
(§1)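 Luminescent ATP measurement with CellTiter-Glo gives viability, scaled between DMSO-only wells (100%) and media-only wells (0%). Cells, 500 per well, faced library compounds for 48 hours at 37C.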

The nature of assay [4]: Quantitative High-Throughput drug screen in 47 multiple myeloma cell lines against the NCATS MIPE library collection: EJM_DSMZ cell viability assay (AID 1918926; also: nearly all actives have a fitted effect of over 30% in size; also: potency is read from the fitted curve at half-maximal effect). In short, it runs like this: as §1
Assay [5] can be described thus: Quantitative High-Throughput drug screen in 47 multiple myeloma cell lines against the NCATS MIPE library collection: FR4_PLB cell viability assay (AID 1918924; also: nearly all actives have a fitted effect of over 35% in size; also: potency is read from the fitted curve at half-maximal effect). In short, it runs like this:
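We plated 500 myeloma cells per well, pinned in MIPE 4.0 compounds, and incubated for 48 hours at 37C. ATP was then quantified with CellTiter-Glo, with DMSO and media-only wells defining 100% and 0%.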

A short description of assay [6]: Quantitative High-Throughput drug screen in 47 multiple myeloma cell lines against the NCATS MIPE library collection: ARD_JJKsccE7 cell viability assay (AID 1918929; also: potency is read from the fitted curve at half-maximal effect). A digest of the protocol: as §1
A short description of assay [7]: Quantitative High-Throughput drug screen in 47 multiple myeloma cell lines against the NCATS MIPE library collection: AMO1_DSMZ cell viability assay (AID 1918927; also: nearly all actives have a fitted effect of over 30% in size; also: potency is read from the fitted curve at half-maximal effect). A digest of the protocol:
as §1

Assay [8] can be described thus: Quantitative High-Throughput drug screen in 47 multiple myeloma cell lines against the NCATS MIPE library collection: ARP1_JJKsccF8 cell viability assay (AID 1918928; also: nearly all actives have a fitted effect of over 40% in size; also: potency is read from the fitted curve at half-maximal effect). A digest of the protocol: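 500 cells/well; MIPE 4.0 library pinned in; 48 h, 37 °C, 5% CO2; CellTiter-Glo ATP luminescence. Controls: DMSO = 100% viability, medium only = 0%.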
A short description of assay [9]: Primary fluorescence-based thiol-reactive (MSTI) qHTS assay for identification of artifact compounds. (AID 1845221).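 Also: series mostly up to about 54 µM; thiol-reactive compounds lower the probe fluorescence signal; nearly all actives have a fitted effect of over 65% in size.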 A digest of the protocol: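 qHTS titration of compound; 4 uM MSTI, PBS pH 7.4, 2% DMSO; 1 h RT, dark; fluorescence 525/598 nm; normalized to Acetyl-MSTI and MSTI; 4-parameter Hill fit.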
The test system of assay [10] is Nanoluciferase (engineered Oplophorus gracilirostris luciferase). As to the kind of experiment: Primary Nanoluciferase (NLuc) qHTS assay for identification of artifact compounds. (AID 1845222).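 Also: NLuc secreted into diluted conditioned medium of S16 cells; series mostly up to about 54 µM.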 A digest of the protocol: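 qHTS format, against NLuc in S16 cell-conditioned medium. Nano-Glo substrate 1:100 was added after 15 min at room temperature. Luminescence was taken after a further 5 min.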

Assay [11] is described as follows: Primary redox qHTS assay for identification of artifact compounds. (AID 1845223). A digest of the protocol: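 Redox-cycling detection via DTT (250 uM final) oxidation coupled to Amplex Red (25 uM)/HRP (250 mU/mL) in HBSS. 15 min preincubation plus 30 min after DTT, room temperature. Ex/Em 525/598 nm; 4-parameter Hill fit against DMSO and 10 uM DA3003.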

Chain of Phospholipid hydroperoxide glutathione peroxidase GPX4 (Homo sapiens) (P36969 whole entry, looked up): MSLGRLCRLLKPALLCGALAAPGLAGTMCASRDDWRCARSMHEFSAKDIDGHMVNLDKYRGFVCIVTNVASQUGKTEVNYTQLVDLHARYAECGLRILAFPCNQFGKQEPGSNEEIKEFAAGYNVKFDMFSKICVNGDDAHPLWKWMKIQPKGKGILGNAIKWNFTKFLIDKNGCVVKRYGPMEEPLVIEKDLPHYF
Chain of Glutathione peroxidase 1 (Homo sapiens) (P07203 whole entry, looked up): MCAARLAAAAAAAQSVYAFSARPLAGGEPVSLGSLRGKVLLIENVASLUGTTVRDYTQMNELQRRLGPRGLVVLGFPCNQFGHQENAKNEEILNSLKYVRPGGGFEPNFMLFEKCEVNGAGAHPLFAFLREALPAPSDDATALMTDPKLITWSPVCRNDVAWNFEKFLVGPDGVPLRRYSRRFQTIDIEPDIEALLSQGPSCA

For the compound `COc1cc2nc(N3CCN(C(=O)C4CCCO4)CC3)nc(N)c2cc1OC` (configuration not stated), the Potency result in assay [1], in assay [2], in [3] and in [4] was “inactive” each time.
In the case of `Nc1ncn([C@H]2C[C@H](O)[C@@H](CO)O2)c(=O)n1`, the Potency entry in assay [1], in assay [2], in [5] and in assay [4] was “inactive” in each case. Also, the Potency in [6] is 0.418 µM (active).
Consider `C[C@]12CCC(=O)C=C1CC[C@@H]1[C@H]2[C@@H](O)C[C@@]2(C)[C@H]1CC[C@]2(O)C(=O)CO`, for which the Potency entry in assay [5], in assay [4] and in assay [7] was “inactive” in each case. In addition, the Potency in assay [6] is 0.0118 µM (active).
Turning to `Clc1ccc(C(Cn2ccnc2)OCc2ccsc2Cl)c(Cl)c1` (configuration not stated), the Potency result in assay [1] and in [2] was “inactive” in each case. In addition, the figures for the Potency in assay [4] and in assay [7] were 14.8 µM (active) and 18.7 µM (active), respectively.
For `COC(=O)C1=C(C)NC(C)=C(C(=O)OCCCN2CCC(c3ccccc3)(c3ccccc3)CC2)C1c1cccc([N+](=O)[O-])c1` (configuration not stated), the Potency entry in [1], in [5], in assay [4], in [7] and in assay [6] was “inactive” throughout.
On to `CNC[C@@H](O)[C@@H](O)[C@H](O)[C@H](O)CO`, for which the Potency entry in assay [4], in assay [7], in [8] and in assay [6] was “inactive” in each case.
For `O=C(O)c1cc(=O)c2c(OCC(O)COc3cccc4oc(C(=O)O)cc(=O)c34)cccc2o1`, the Potency result in assay [1], in assay [2], in [4], in assay [7], in assay [8] and in assay [6] was “inactive” in each case.
Take `c1ccc2[nH]c(-c3cscn3)nc2c1`: the Potency result in assay [1], in assay [2], in [3], in assay [7], in assay [8] and in [6] was “inactive” each time.
For `Cc1cc(=O)c2c(O)c3c(O)cc(=O)c4c3c3c(cc(O)c1c23)C(C)(C)C=4O`, the Potency was 13.2 µM (active) in assay [5]; 0.372 µM (active) in assay [3]; 14.8 µM (active) in assay [4]; 5.26 µM (active) in assay [7]; 2.96 µM (active) in assay [8]; 3.32 µM (active) in [6].
As to `Cc1ccc(S(=O)(=O)NC(=O)NN2CC3CCCC3C2)cc1` (configuration not stated), the Potency entry in assay [1] and in assay [2] was “inactive” each time. The Potency is 18.7 µM (active) in assay [3], 23.5 µM (active) in assay [7], 26.4 µM (active) in assay [8] and 26.4 µM (active) in assay [6].
For `COCCCOc1ccnc(CS(=O)c2nc3ccccc3[nH]2)c1C` (configuration not stated), in assay [1], the Potency entry was “inactive and 14.3 µM (active)”. The Potency result in assay [9], in [5], in assay [3], in [4], in assay [7] and in assay [6] was “inactive” each time. Moreover, the result in [10] and in assay [11] was inactive.
Consider `O=C(CS(=O)Cc1ccco1)NCC=CCOc1cc(CN2CCCCC2)ccn1` (configuration not stated), for which the Potency entry in assay [5], in assay [4], in assay [7] and in [6] was “inactive” each time.
As for `CCCCN(CCCC)CCC(O)c1cc2c(Cl)cc(Cl)cc2c2cc(C(F)(F)F)ccc12` (configuration not stated), the Potency entry in assay [1], in [2], in assay [8] and in [6] was “inactive” each time. In addition, the Potency is 20.9 µM (active) in [5] and 0.264 µM (active) in assay [4].
Regarding `CN1CCC(=C2c3ccccc3CCc3sccc32)CC1`, the Potency entry in assay [1], in assay [2], in assay [5], in assay [4] and in assay [8] was “inactive” each time.
Consider `NNc1nncc2ccccc12`, for which the Potency result in assay [1], in [2], in assay [5], in [8] and in assay [6] was “inactive” in each case.
Take `O=C(NCC1CCCCN1)c1cc(OCC(F)(F)F)ccc1OCC(F)(F)F` (configuration not stated): the Potency entry in [1], in assay [2] and in assay [4] was “inactive” each time. For the same compound, the Potency in [3] was 8.33 µM (active); in assay [7], 3.32 µM (active); in assay [6], 3.72 µM (active).
For the compound `COc1c2occc2cc2ccc(=O)oc12`, the Potency result in [1], in assay [2], in [3], in [4], in assay [7] and in [8] was “inactive” throughout.
`CCOc1cc(CC(=O)N[C@@H](CC(C)C)c2ccccc2N2CCCCC2)ccc1C(=O)O`: the Potency result in assay [1], in [2], in assay [5], in [4], in [8] and in assay [6] was “inactive” in each case.
In the case of `NC(=O)Cc1cccc(C(=O)c2ccccc2)c1N`, the Potency result in [1], in assay [2], in assay [3], in [4], in assay [7] and in [6] was “inactive” in each case.
Regarding `O=C(NCCO[N+](=O)[O-])c1cccnc1`, the Potency entry in assay [1], in assay [2], in [5], in assay [4], in assay [8] and in assay [6] was “inactive” each time.
`CCc1nc(N)nc(N)c1-c1ccc(Cl)cc1`: the Potency result in assay [1], in [2], in assay [3] and in [4] was “inactive” each time. In addition, in assay [7], the Potency was 1.48 µM (active).
As to `CC(C)Oc1ccc2c(=O)c(-c3ccccc3)coc2c1`, the Potency entry in assay [1], in [2], in [3], in [4], in assay [7] and in assay [6] was “inactive” each time.
Consider `Cc1cccc(C)c1OCC(=O)N[C@@H](Cc1ccccc1)[C@@H](O)C[C@H](Cc1ccccc1)NC(=O)[C@H](C(C)C)N1CCCNC1=O`, for which the Potency result in assay [1] and in assay [2] was “inactive” throughout. In addition, the Potency in assay [7] was 8.33 µM (active); in assay [6] it was 5.9 µM (active).
For `Cn1c(NCCN(CCO)CCCc2ccc([N+](=O)[O-])cc2)cc(=O)n(C)c1=O`, the Potency entry in assay [1], in assay [2], in [4] and in assay [8] was “inactive” each time. Moreover, in [7], the Potency was 18.7 µM (active).
As to `COC(=O)C1=C(C)NC(C)=C(C(=O)OC(C)C)C1c1cccc2nonc12` (configuration not stated), the Potency result in assay [1], in assay [2], in assay [4], in [7], in [8] and in assay [6] was “inactive” throughout. Moreover, the Potency in [3] was 2.96 µM (active).
For `CCN(CC)CCOc1ccc(Cc2ccccc2)cc1`, the Potency result in [1], in assay [2] and in assay [3] was “inactive” each time. For the same compound, in assay [7], the Potency was 20.9 µM (active).
On to `O=C(NC(Cc1cc(=O)[nH]c2ccccc12)C(=O)O)c1ccc(Cl)cc1` (configuration not stated), for which the Potency result in [1], in assay [2], in [5], in assay [8] and in [6] was “inactive” throughout. Further, in assay [4], the Potency was 4.69 µM (active).
With `COC1=C(OC)C(=O)C(CCCCCCCCCCO)=C(C)C1=O`, the Potency entry in assay [1] is “inactive and 7.28 µM (active)”; in assay [3], 18.7 µM (active); in [7], 10.5 µM (active); in [8], 23.5 µM (active); in [6] it was 20.9 µM (active). In addition, the Potency entry in [2] and in assay [4] was “inactive” throughout.
For `Cc1cc2cc3c(C)cc(=O)oc3c(C)c2o1`, the Potency result in assay [1] and in assay [2] was “inactive” in each case. In addition, the Potency in [3] is 20.9 µM (active); in assay [4], 5.9 µM (active).
With `C=CCc1cc(OC)c(O)c(C(=O)NCCO)c1`, the Potency entry in [5], in assay [3], in assay [4] and in [7] was “inactive” each time.
For the compound `CN1C(C(=O)Nc2ccccn2)=C(O)c2sccc2S1(=O)=O`, the Potency result in [1], in [2], in [5], in [4] and in assay [8] was “inactive” each time.
Take `Cc1ccc(C(=O)c2cc(O)c(O)c([N+](=O)[O-])c2)cc1`: the Potency entry in assay [1], in [2] and in assay [8] was “inactive” throughout. Besides, the Potency in assay [3] is 26.4 µM (active); in [6], 20.9 µM (active).
`CC1=C(C(=O)O)N2C(=O)[C@@H](NC(=O)[C@H](N)C3=CCC=CC3)[C@H]2SC1`: the Potency entry in assay [3], in assay [4] and in assay [8] was “inactive” throughout.
On to `COCCCN1CCC(NC(=O)c2cc(Cl)c(N)c3c2OCC3)CC1`, for which the Potency result in assay [1] and in [2] was “inactive” throughout. The Potency in assay [3] is 18.7 µM (active); in assay [7], 14.8 µM (active); in [6] it was 20.9 µM (active).
In the case of `Clc1ccc(C(Cn2ccnc2)OCc2ccc(Sc3ccccc3)cc2)c(Cl)c1` (configuration not stated), the Potency entry in assay [1] and in [2] was “inactive” each time. Besides, the values for the Potency in assay [7] and in assay [6] were 20.9 µM (active) and 26.4 µM (active), respectively.
With `CCCCCCCCOc1ccccc1C(=O)Nc1ccc(C(=O)OCC[N+](C)(CC)CC)cc1`, the Potency in assay [3] is 18.7 µM (active); in assay [8], 20.9 µM (active). The Potency entry in assay [7] and in [6] was “inactive” in each case.
